About 9,900 (2.8%) of roughly 350,000 compounds were called active. Inconclusive results (about 15%) are left out. What follows is part of a selection rich in actives, with near analogues and random picks from the rest. Values without a mark were called inactive. Calls follow the shape of the dose curve; as a rule, active = well fitted activation curve with a large enough effect; inconclusive = small, poorly fitted or top-dose-only effect; inactive = no such curve, though single readings can be large or run the other way.

These results are taken from PubChem BioAssay AID624296 (National Center for Advancing Translational Sciences (NCATS), 2012).
Potency is read from the fitted curve at half-maximal effect.

This test is described as follows: A quantitative high throughput screen for small molecules that induce DNA re-replication in MCF 10a normal breast cells. Also: nearly all actives have a fitted effect of over 50% in size. As to activity, positive = re-replication: % of control where 0% means no effect. The settings on record: MCF 10A DNA re-replication, Hoechst nuclear intensity, 48 h; series mostly up to 46.1 µM; activity, positive = re-replication: at the top concentration.
For the compound `Cc1c(C(=O)N/N=C/c2ccccc2)[nH]c2c([N+](=O)[O-])cccc12`, the Potency is 4.11 µM (active). With `CC1CCC(CN2CCN=C2N(C)C)CC1` (centres undefined), the “activity, positive = re-replication” value was 2.36%. `Nc1c(N(Cc2ccco2)C(=O)c2cccc(F)c2)c(=O)[nH]c(=O)n1Cc1ccccc1`: the “activity, positive = re-replication” value is -4.93%. Still for that read-out and setting: for `COc1ccc2nc(N3C(=O)C(O)=C(C(=O)c4ccco4)C3c3ccco3)sc2c1` (centres undefined) the value was 2.93%. For `O=C1CCCCC1C(=O)c1ccccc1` (centres undefined), the “activity, positive = re-replication” value is 1.46%. Same read-out and setting: for `O=C(Cc1ccc(Cl)cc1)c1ccccc1` the value was 2.06%. On the same count and under the same terms, the same measure for `O=[N+]([O-])c1cccc(/C([O-])=C(/C(=S)Nc2ccccc2F)[n+]2ccccc2)c1`: -4.73%; for `COc1cc(/C=N/NC(=O)c2ccccc2)ccc1OS(=O)(=O)c1ccccc1`: -5.96%; for `O=C(Nc1c[nH]c(=O)[nH]c1=O)OCc1ccccc1`: -0.888%. With `COc1ccc(CCN2CC(C(=O)OCC(=O)NCc3ccccc3Cl)CC2=O)cc1OC` (centres undefined), the “activity, positive = re-replication” value was 9.97%. Same read-out and setting: the same measure for `CCCCn1c(=S)[nH]c2ccccc2c1=O`: 10.2%; for `Cc1csc2nc(COC(=O)c3cccc(N(C)C)c3)cc(=O)n12`: -6.53%. Turning to `CCN(CC)c1ccc(NC(=O)c2ccc(=O)[nH]c2)cc1S(=O)(=O)Nc1ccc(OC)cc1`, the “activity, positive = re-replication” value is 18.9%. On the same count and under the same terms, for `COc1ccc(CCC(C)N2CCc3ccccc3C2)cc1` (centres undefined) the value was -2.26%; for `COC(=O)c1cn(C(=O)c2ccc(Cl)cc2)c2ccccc12`, -2.16%.

For `O=S(=O)(c1ccccc1)c1nc(-c2ccccc2F)oc1NCc1cccnc1`, the “activity, positive = re-replication” value is -2.89%. Same read-out and setting: for `CC(=O)c1ccc(OCCN2CCOCC2)cc1` the value was 1.39%; for `NC(=O)c1ccccc1N(Cc1ccccc1)S(=O)(=O)c1ccccc1`, 8.11%. Take `COc1ccc(C)cc1Nc1nc(-c2c(C)[nH]c3ccccc23)cs1`: the Potency is 18.4 µM (active). On to `CCC(CO)Oc1cc(NC(=O)c2cccc3ccccc23)c2ncn(C(C)C)c2c1` (centres undefined), for which the “activity, positive = re-replication” value was -2.74%. With `CCCCCCC(=O)Nc1nc(C)c(-c2csc(Nc3cc(Cl)ccc3OC)n2)s1`, the “activity, positive = re-replication” value was 11.8%. In the case of `CCOC(=O)/C(C#N)=C/c1ccc(OCC(=O)Nc2ccccc2)c(OC)c1`, the “activity, positive = re-replication” value is 10.1%. Same read-out and setting: the same measure for `Cc1cc(C(=O)N/N=C/c2ccccc2[N+](=O)[O-])c(C)o1`: -4.32%; for `COc1cc(O)c2c(=O)c3c(O)c(O)ccc3oc2c1OC`: -33.2%; for `COc1ccc(CCNc2nc(-c3cccc(NC(C)=O)c3)cs2)cc1OC`: 28.6%. The same measure, in the same setting: the same measure for `Cc1ccc(S(=O)(=O)Cc2cc(-c3ccc(Cl)cc3)no2)cc1`: 17.2%. With `O=C(NNc1ccccc1Cl)C(O)(c1cccc(C(F)(F)F)c1)c1cccc(C(F)(F)F)c1`, the Potency was 16.4 µM (active). For the compound `O=C1NC[C@@H](c2ccccc2)OC(=O)[C@H](Cc2ccc(F)cc2)CC/C=C/C[C@H]1CC(=O)N(CCO)Cc1ccccc1`, the Potency is 18.4 µM (active). For the compound `COc1cc(/C=N/O)ccc1OCc1ccc([N+](=O)[O-])cc1`, the “activity, positive = re-replication” value was 10.9%. As for `O=C(NCc1cccnc1)c1cn(-c2ccccc2)nc1-c1cccs1`, the “activity, positive = re-replication” value is -3.9%. On the same count and under the same terms, the same measure for `COc1ccccc1C(=O)Nc1ccc(OCC(=O)N2CCCCC2)cc1`: -5.49%; for `Cc1cc(NC(=O)COc2ccc(Cl)cc2Cl)n(CCC#N)n1`: -12.1%.

Consider `COc1cccc(CC2(CO)CCN(Cc3cnc(-c4cccc(C)c4)nc3)CC2)c1`, for which the “activity, positive = re-replication” value was 16.8%.

With `O=C(NCCCN1CCOCC1)c1cn(-c2ccccc2)nc1-c1ccc(F)cc1`, the “activity, positive = re-replication” value was 10.2%. On to `CCS(=O)(=O)Nc1ccc(C2=NN(C(C)=O)C(c3cccs3)C2)cc1` (centres undefined), for which the Potency was 9.2 µM (active). Turning to `Cc1cc(C)c(S(=O)(=O)c2ccccc2)c(OC(=O)c2c(F)cccc2Cl)n1`, the Potency is 16.4 µM (active).

As to `COc1ccccc1C(=O)CSc1cccc[n+]1[O-]`, the “activity, positive = re-replication” value is -2.14%. As for `O=C(COC(=O)c1ccc2c(c1)OCCO2)NCc1ccccc1`, the “activity, positive = re-replication” value was -0.36%. The same measure, in the same setting: the same measure for `COc1ccc2[nH]c3c(c2c1)CCN1C(=O)C(CC(=O)NCCCN(C)C)C[C@H](C(=O)N2CCOCC2)[C@@]31CCC1CCCC1` (some centres undefined): 10.8%; for `CC(C)C[C@H]1CN([C@@H](CC(C)C)CN2CCC[C@@H]2CN2C(=O)C(=O)NC[C@@H]2Cc2ccccc2)C(=O)C(=O)N1CCc1ccccc1`: 17.4%. The same measure, in the same setting: the same measure for `COc1cc(C=O)c(Br)cc1OCC(=O)NCc1ccccc1`: -2.65%. Consider `CC(=O)Nc1ccc(OCC(O)CN2CCN(c3ccccc3Cl)CC2)cc1` (centres undefined), for which the “activity, positive = re-replication” value was 9.34%. With `COc1ccc(N2C(=O)CNC2=S)cc1`, the “activity, positive = re-replication” value is -1.08%. Still for that read-out and setting: the same measure for `O=C(/C=C/c1ccccc1)N/C(=C/c1ccccc1)C(=O)Nc1ccccc1O`: 0.812%; for `C[C@@H]1NS(=O)(=O)c2cc(Cl)ccc2O[C@@H]1c1ccccc1`: 2.32%; for `O=C(O)c1ccccc1N=N/C(=N/Nc1cc(S(=O)(=O)O)ccc1O)c1ccccc1`: -5.64%.

As for `CCC1=NN2C(=N)/C(=C/c3cc(C)n(-c4ccccc4)c3C)C(=O)N=C2S1`, the “activity, positive = re-replication” value was 11.7%. In the case of `Cc1cc(N2C(=O)C(O)=C(C(=O)c3ccc(C)o3)C2c2ccc(OCc3ccccc3)cc2)no1` (centres undefined), the Potency was 20.6 µM (active). On to `COC(=O)c1cc2c(N)c(C(=O)c3ccc(Cl)cc3)sc2nc1C(OC)OC`, for which the Potency was 20.6 µM (active). For the compound `CC(=O)c1sc(NC(=O)CCN2C(=O)C3CC=CCC3C2=O)nc1-c1ccccc1` (centres undefined), the “activity, positive = re-replication” value was -0.493%. Still for that read-out and setting: the same measure for `CCOC(=O)[C@H]1[C@H]2COc3cc(OC)ccc3[C@@H]2N2C(=O)CN(Cc3ccc(Cl)cc3)C(=O)[C@@]12C`: -15.2%. As to `O=C(Nc1nnc(-c2ccccc2)o1)c1cc(-c2cccs2)nc2ccccc12`, the Potency was 2.06 µM (active). Take `CC1=Nn2c(nnc2-c2ccccc2)SC1`: the “activity, positive = re-replication” value was -3.17%. The same measure, in the same setting: the same measure for `CSc1ncccc1C(=O)NCC(c1ccco1)N1CCCCC1` (centres undefined): -0.472%; for `COC(=O)Cc1csc(Nc2c(C)n(C)n(-c3ccccc3)c2=O)n1`: 1.03%. In the case of `Cc1cccc(N2CCN(c3ccc(NC(=O)/C=C\C(=O)O)cc3)CC2)c1`, the “activity, positive = re-replication” value is 3.14%. As for `CN1CCN(CC(O)COCc2ccc3c(c2)OCO3)CC1` (centres undefined), the Potency was 20.6 µM (active).

`COCCCNC(=O)/C=C/c1ccc(OCc2c(F)cccc2Cl)cc1`: the “activity, positive = re-replication” value was -0.518%. With `COc1ccc(C2=Nn3c(nnc3-c3ccccc3OC)SC2)cc1OC1CCCC1`, the Potency is 0.651 µM (active). Regarding `O=C(COC(=O)/C=C/c1cccc(Cl)c1)NCc1cccs1`, the “activity, positive = re-replication” value was 6.71%. For the compound `CCOC(=O)N1CCN(C(=O)CSc2nc(C)nc3c2c(=O)n(C)c(=O)n3C)CC1`, the Potency was 0.651 µM (active).

Consider `COc1ccc2nc(SCC(=O)Nc3c(C)cc(C)cc3C)[nH]c2c1`, for which the “activity, positive = re-replication” value is -1.39%. Same read-out and setting: for `CN(C)/N=C/c1cn(-c2ccccc2)nc1-c1cccnc1` the value was 0.925%; for `O=C(Nc1ccc(N2CCOCC2)cc1)c1cccc(S(=O)(=O)N2CCOCC2)c1`, 4.79%.
